Screening data as filed in PubChem BioAssay.
GLS inh = qHTS for Inhibitors of Glutaminase (GLS); Glutaminase kidney isoform, mitochondrial (Homo sapiens), O94925; GLS enzymatic activity, qHTS titration; Potency, µM (highest dose often 45.5 µM), most hits filed as inhibitors; hit rate 0.21% among 410,000; AID 624170, 2012
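Compounds were pin-transferred onto hKGA, after which L-glutamine (1 mM solution) and a detection mix of glutamate oxidase, HRP and Amplex Red were added. Initial and 30 min RT fluorescence reads were collected.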
rTrxR1 inhibitor = qHTS Assay for Inhibitors of Mammalian Selenoprotein Thioredoxin Reductase 1 (TrxR1): qHTS; hit rate 1% among 390,000; recombinant rTrxR1, NADPH fluorescence consumption, selenite substrate; Thioredoxin reductase 1, cytoplasmic (Rattus norvegicus), O89049; Potency, µM (series often up to 114 µM), actives largely listed as inhibitors; note: nearly all actives have a fitted effect of over 65% in size
Target sequence (O89049 whole entry, looked up): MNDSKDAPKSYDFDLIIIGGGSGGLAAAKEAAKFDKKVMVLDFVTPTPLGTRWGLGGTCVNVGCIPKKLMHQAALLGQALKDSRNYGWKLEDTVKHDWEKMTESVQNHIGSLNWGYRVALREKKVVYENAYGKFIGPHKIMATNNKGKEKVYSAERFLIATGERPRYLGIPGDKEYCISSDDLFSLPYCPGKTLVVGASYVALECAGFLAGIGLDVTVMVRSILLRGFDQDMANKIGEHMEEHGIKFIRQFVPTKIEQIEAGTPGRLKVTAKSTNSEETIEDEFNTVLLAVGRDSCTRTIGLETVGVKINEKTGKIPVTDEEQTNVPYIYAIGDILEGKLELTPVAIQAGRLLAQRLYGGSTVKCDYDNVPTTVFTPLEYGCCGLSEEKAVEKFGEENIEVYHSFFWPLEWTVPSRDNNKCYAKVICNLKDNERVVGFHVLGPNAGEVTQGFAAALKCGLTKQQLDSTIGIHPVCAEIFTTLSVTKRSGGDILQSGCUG
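Rat TrxR1 (90 nM in the dispensed reagent) was pre-reduced with 400 uM NADPH for 5 min at room temperature, then incubated with compound for 15 min. After 400 uM selenite was added, NADPH fluorescence (Ex 340/Em 450 nm) was followed for 8 min.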
TrxR1 substrate = qHTS Assay for Substrates of Mammalian Selenoprotein Thioredoxin Reductase 1 (TrxR1): qHTS; Thioredoxin reductase 1, cytoplasmic (Rattus norvegicus), O89049; purified TrxR1 substrate turnover, NADPH consumption readout; Potency, µM (doses to about 114 µM); hit rate 0.01% among 390,000; note: nearly all actives have a fitted effect of over 50% in size
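Rat TrxR1, dispensed at 90 nM, was prereduced with 400 uM NADPH (final) for 5 min at ~22 deg C, then incubated with compound 15 min before 400 uM selenite. A first-read NADPH fluorescence drop versus no-compound background flagged substrates.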
mIDH1 inhibitor = qHTS for Inhibitors of mutant isocitrate dehydrogenase 1 (IDH1): qHTS | Isocitrate dehydrogenase [NADP] cytoplasmic (Homo sapiens), O75874 | hit rate 0.093% among 390,000 | IDH1-R132H enzyme, NADPH consumption, diaphorase/resazurin fluorescence | Potency, µM (series often up to 76.6 µM), usual class: inhibitors; note: nearly all actives have a fitted effect of over 65% in size
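IDH1-R132H (0.5 ug/mL) preincubated 30 min with compound, then NADPH (0.016 mM) and alpha-KG (2 mM) added; 80 min at RT, pH 7.5. Remaining NADPH coupled via diaphorase/resazurin to fluorescence (540/590 nm); concentration-response curves normalized to no-enzyme control.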
Large screens that a line does not name were inactive. Rows were chosen to be rich in hits. Some 1.2% of all compounds tested hit in one or more screens of this group. Calls come from the whole dose curve; as a rule, active = well fitted curve in the direction sought with a large enough effect; inconclusive = small, poorly fitted or top-dose-only effect, or another doubt; inactive = no such curve, though single readings can be large; an effect the other way counts as inactive or inconclusive.

CN(Cc1ccccc1F)C(=O)c1cccc(NC(=O)CC2SC(N3CCCCC3)=NC2=O)c1 (stereo not drawn)	none
CCC(=O)Nc1cc(ON=C(C)C)cc([N+](=O)[O-])c1	none
Cc1cc(=O)[nH]c(N/N=C/c2ccc(O)c(O)c2)n1	GLS inh 12.6µM
CCc1ccccc1NC(=O)c1cccc(NC(=O)/C=C/c2ccco2)c1	rTrxR1 inhibitor inconclusive
CCc1ccccc1NC(=O)c1c(NC(=O)c2ccccc2)sc2c1CCCC2	rTrxR1 inhibitor 89µM
O=C(CCN1CCOCC1)c1ccc2c(c1)OCCO2	rTrxR1 inhibitor 4µM
O=c1c2ccccc2sn1-c1ccc(Cl)c(S(=O)(=O)N2CCOCC2)c1	none (no result: GLS inh, mIDH1 inhibitor)
O=C(Nc1ccc2nc(-c3ccc(Br)o3)[nH]c2c1)c1cccs1	rTrxR1 inhibitor 15.8µM
Cc1ccc(S(=O)(=O)/N=C2/NC(=O)/C(=C\c3cc(Br)cc(Br)c3O)S2)cc1	GLS inh inconclusive
CCc1nc2ccc(C(=O)NCCc3ccc(OC)c(OC)c3)cc2nc1CC	none
Cc1ccc(S(=O)(=O)c2nc(-c3ccco3)oc2SCC(N)=O)cc1	rTrxR1 inhibitor 79µM, TrxR1 substrate inconclusive
CC(=O)C1=C(c2ccccc2)NC(=S)NC1c1ccc(O)c(O)c1 (stereo not drawn)	GLS inh 8.9µM
C=CCN1CC[C@@H](O)C(=C)S1(=O)=O	none (no result: GLS inh, mIDH1 inhibitor)
CN(C)c1ccc(/C=C/c2ccnc3c(Cl)cccc23)cc1	none (no result: GLS inh, mIDH1 inhibitor)
O=C1C(Cl)=C(NCCN2CCCCC2)C(=O)c2ccccc21	rTrxR1 inhibitor 11µM
O=C(Nc1cccc(NC(=O)c2ccc(-c3ccc(Br)cc3)o2)c1)c1ccco1	rTrxR1 inhibitor 79µM (no result: GLS inh)
CCN(CC)c1ccc(NC(=S)NC(=O)c2ccco2)cc1	GLS inh 10µM
N=C(N)SCc1ccccn1	none
Nc1c(Br)c(=O)[nH]c(=O)n1-c1ccc(F)cc1	rTrxR1 inhibitor 40µM
Cc1nc([N+](=O)[O-])cn1CC(=O)c1ccc(Cl)cc1	none
Cc1cccc(OCCSc2nc(N)cc(N)n2)c1	rTrxR1 inhibitor 40µM
O=C(C1CC1)N1CCN(c2ccc(O)cc2)CC1	GLS inh 10µM
Cc1ccc(N(C(=O)c2snc(C(N)=O)c2N)C(CC(C)C)C(=O)NC2CCCC2)cc1 (stereo not drawn)	none
Cc1ccc(-c2nn(-c3ccccc3)cc2C=C2C(=O)CC(C)(C)CC2=O)cc1	GLS inh inconclusive, rTrxR1 inhibitor 22µM
Cc1ccc2oc(C(=O)N(C)Cc3ccon3)c(C)c2c1	none
O=C(CCCN1C(=O)/C(=C\c2ccco2)SC1=S)Nc1ccc(O)cc1C(=O)O	GLS inh inconclusive, rTrxR1 inhibitor 50.1µM
Nc1ccc(-c2cc3ccccc3[nH]2)cc1	none (no result: GLS inh, mIDH1 inhibitor)
C(=C\c1ccc2ccccc2n1)/c1cccnc1	none (no result: GLS inh, mIDH1 inhibitor)
CC(=O)N1CCN(C(=O)c2ccc(-c3cccc(C(F)(F)F)c3)o2)CC1	rTrxR1 inhibitor 40µM
O=C1/C(=C/c2ccco2)Oc2c1ccc(O)c2CN1CCCCC1	rTrxR1 inhibitor inconclusive
CCCn1c(/C=C/c2ccco2)nc2ccccc21	rTrxR1 inhibitor 50.1µM
CCOC(=O)c1c(N2C(=O)C=CC2=O)sc(C)c1C	GLS inh inconclusive, rTrxR1 inhibitor 2.2µM
CCOC(=O)c1c(NC(C)=O)sc2c1CCC(C=NCCCN(CC)CC)=C2Sc1ccccc1	rTrxR1 inhibitor 3.5µM
O=C(CCCN1C(=O)/C(=C\c2cccs2)SC1=S)Nc1ccc(C(=O)O)cc1	TrxR1 substrate 79.4µM
COc1cccc(NC(=O)CSc2nnc(-c3ccco3)c(-c3ccco3)n2)c1	rTrxR1 inhibitor 7.08µM
Cc1cc(Nc2ccccc2C(=O)O)ccc1Cl	none (no result: rTrxR1 inhibitor, TrxR1 substrate, mIDH1 inhibitor)
COc1ccc(-c2ccccc2)c2oc(-c3ccco3)cc(=O)c12	rTrxR1 inhibitor 32µM
Cc1cccc(C)c1OCC(=O)N(Cc1ccccc1F)C1CCS(=O)(=O)C1 (stereo not drawn)	none
Cc1c(/C=C2\NC(=O)NC2=O)c2ccccc2n1C	GLS inh 12.6µM
Cc1cc(C)cc(-n2c(SCC(=O)N3CCOCC3)nc3c([nH]c4ccccc43)c2=O)c1	none
CCN(CC)CCOC(=O)c1ccc(N)cc1Cl	none (no result: rTrxR1 inhibitor, TrxR1 substrate, mIDH1 inhibitor)
CC(=O)OCC1=C(C(=O)O)N2C(=O)[C@@H](NC(=O)CSc3ccncc3)[C@H]2SC1	GLS inh 17.8µM, rTrxR1 inhibitor inconclusive
COc1ccc(Cn2c(=O)c3oc4ccccc4c3n(Cc3cccc(C(F)(F)F)c3)c2=O)cc1	none
O=C(NCc1ccco1)c1cccc(NC(=O)c2ccco2)c1	rTrxR1 inhibitor 50µM
CSc1nnc(-c2ccco2)c(-c2ccco2)n1	GLS inh inconclusive, rTrxR1 inhibitor 15.8µM
COc1cc(N[C@@H](C)CCCN)c2ncccc2c1	none (no result: rTrxR1 inhibitor, TrxR1 substrate, mIDH1 inhibitor)
CC(=O)c1ccc(N(C(=O)CNC(=O)c2ccco2)C(C(=O)NC2CCCC2)c2ccco2)cc1 (stereo not drawn)	none
CCCS(=O)(=O)c1c(S(=O)(=O)CCC)c2ccccn2c1C(=O)OC	rTrxR1 inhibitor 39.8µM
CCCCCC(=O)Nc1cccc(C2=NOC3(C2)C[C@@H](C(N)=O)N(C(=O)c2cc([N+](=O)[O-])cc([N+](=O)[O-])c2C)C3)c1 (stereo partly drawn)	none
CC1CCN(c2nc(-c3ccco3)c3c(c2C#N)CC(C)(C)OC3)CC1	rTrxR1 inhibitor 8.9µM
COc1ccc(-c2nc3ccc(NC(=O)CO)cc3c(=O)n2Cc2cccc(Cl)c2)cc1COc1ccc(NC(C)=O)cc1	rTrxR1 inhibitor inconclusive (no result: GLS inh, mIDH1 inhibitor)
CCN(CC)S(=O)(=O)c1ccc2c(c1)N(CC(=O)Nc1cccc(C)c1C)C(=O)C1CCCN21 (stereo not drawn)	none
CCC(C)Nc1nc(N)c([N+](=O)[O-])c(Nc2ccccc2OC)n1 (stereo not drawn)	GLS inh inconclusive
CCN(CC)c1ccc(S(=O)(=O)N2CCOCC2)cc1NC(=O)COC(=O)/C=C/c1ccc(C)o1	rTrxR1 inhibitor 71µM
